In PubChem BioAssay (NCATS):
“And” between values parts separate entries of the source, which are not always exact repeats. Equal values may be shown once. Results filed as inconclusive are left out. The source made the active and inactive calls. Unless noted, calls follow the shape of the dose curve; as a rule, active = well fitted curve in either direction with a large enough effect (not every such curve was filed as active); inconclusive = small, poorly fitted or top-dose-only effect, or another doubt; inactive = flat fitted curve, though single readings scatter.

Key:
[1] = molecular target: Glucocorticoid receptor (Homo sapiens) (UniProt P04150); assay: GR-GFP Redistribution (AID 450;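 active = compounds whose dose series gives a full or clear partial fitted curve of increased nuclear translocation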; also: potency is read from the fitted curve at half-maximal effect); conditions: U2OS GR-GFP nuclear translocation, laser cytometry, 2 h
Glucocorticoid receptor (Homo sapiens), sequence (P04150 whole entry, looked up, the tested form may be a part): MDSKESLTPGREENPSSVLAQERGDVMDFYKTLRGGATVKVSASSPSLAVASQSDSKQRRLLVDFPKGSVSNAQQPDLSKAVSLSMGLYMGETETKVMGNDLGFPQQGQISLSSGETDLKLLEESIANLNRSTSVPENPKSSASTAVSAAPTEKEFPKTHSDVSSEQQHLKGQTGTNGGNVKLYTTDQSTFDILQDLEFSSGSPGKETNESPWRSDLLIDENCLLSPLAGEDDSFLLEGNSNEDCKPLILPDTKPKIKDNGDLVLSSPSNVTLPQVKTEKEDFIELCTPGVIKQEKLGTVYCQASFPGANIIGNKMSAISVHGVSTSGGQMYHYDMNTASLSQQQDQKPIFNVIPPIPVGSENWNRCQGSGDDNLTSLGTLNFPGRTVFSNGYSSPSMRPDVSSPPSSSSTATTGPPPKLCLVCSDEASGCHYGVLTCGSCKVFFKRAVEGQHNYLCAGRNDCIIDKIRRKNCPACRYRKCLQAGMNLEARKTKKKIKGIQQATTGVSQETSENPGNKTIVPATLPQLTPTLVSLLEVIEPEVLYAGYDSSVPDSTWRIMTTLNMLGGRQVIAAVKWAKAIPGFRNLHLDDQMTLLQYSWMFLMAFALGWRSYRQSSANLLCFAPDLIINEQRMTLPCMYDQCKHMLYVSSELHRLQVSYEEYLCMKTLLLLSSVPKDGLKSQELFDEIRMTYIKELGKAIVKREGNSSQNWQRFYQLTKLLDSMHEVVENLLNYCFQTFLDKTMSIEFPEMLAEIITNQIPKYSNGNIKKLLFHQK

[2] = molecular target: Glucocorticoid receptor (Homo sapiens) (UniProt P04150); assay: GR-EFC Redistribution (AID 451; calls by dose curve; also: potency is read from the fitted curve at half-maximal effect); conditions: CHO-K1 GR-EFC translocation, beta-gal luminescence, 2 h
Method in brief: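 CHO-K1 cells expressing nuclear EA and GR-ED fragments of b-gal; compounds titrated up to 46 uM final, 2 h at 37 C. GR nuclear translocation read as complemented b-gal luminescence after 1 h RT detection.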

[3] = molecular target: Lysosomal acid glucosylceramidase (Homo sapiens) (UniProt P04062); assay: Glucocerebrosidase-p2 (AID 348; in the data active = potency below about 10 µM; also: potency is read from the fitted curve at half-maximal effect); conditions: purified GBA, blue fluorogenic substrate, 40 min
Lysosomal acid glucosylceramidase (Homo sapiens), sequence (P04062 whole entry, looked up): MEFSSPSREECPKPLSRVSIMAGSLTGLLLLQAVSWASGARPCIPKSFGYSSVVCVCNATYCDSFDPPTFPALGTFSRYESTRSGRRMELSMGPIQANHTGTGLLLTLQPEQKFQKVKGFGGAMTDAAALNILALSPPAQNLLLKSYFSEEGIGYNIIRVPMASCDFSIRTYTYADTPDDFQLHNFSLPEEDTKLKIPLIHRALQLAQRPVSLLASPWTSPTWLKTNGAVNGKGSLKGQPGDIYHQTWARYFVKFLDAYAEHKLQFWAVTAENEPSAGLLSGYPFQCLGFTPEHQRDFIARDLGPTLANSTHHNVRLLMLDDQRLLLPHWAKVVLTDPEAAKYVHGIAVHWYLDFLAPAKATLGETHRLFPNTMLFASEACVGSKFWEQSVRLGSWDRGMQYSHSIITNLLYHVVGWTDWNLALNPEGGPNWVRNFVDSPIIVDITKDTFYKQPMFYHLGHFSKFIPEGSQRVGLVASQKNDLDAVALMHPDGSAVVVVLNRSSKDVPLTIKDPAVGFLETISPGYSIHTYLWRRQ
Method in brief: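 Compounds titrated from 0.6 nM upwards against 0.2 nM enzyme in pH 5.9 citric acid/KH2PO4, taurocholate, tween-20; blue fluorogenic substrate 80 uM, 40 min room temperature, stopped and read Ex 365/Em 440 for AC50.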

[4] = AP1 Signaling Pathway (AID 357); conditions: ME-180 AP-1-bla reporter, EGF-induced, beta-lactamase ratio, 5 h; series mostly up to 17.2 µM;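 also: ME-180 reporter cells stimulated with EGF at its EC50 level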
Method in brief: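 Titration-series screen for positive or negative modulators of EC50 EGF-induced signaling in ME-180 cells carrying an AP-1-driven beta-lactamase reporter. After 5 hours at 37 degrees Celsius, CCF4 460nm/530nm emission ratio gave %Activity; AC50 values derived.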

[5] = NFAT Signaling Pathway (AID 444); conditions: Jurkat NFAT-bla M1, carbachol, beta-lactamase ratio, 5 h; series mostly up to 17.2 µM;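 also: carbachol stimulus at about its EC50 of 1 µM final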
Method in brief: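 Jurkat cells with NFAT-driven β-lactamase reporter and co-expressed M1 receptor, stimulated with carbachol (final 1 uM, ~EC50), compound titration, 5 h at 37 °C. CCF4 loaded 1 h at RT; 460/530 nm ratio gave %activity and AC50.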

[6] = molecular target: Mitogen-activated protein kinase 10 (Mus musculus) (UniProt Q61831); assay: JNK3 AlphaScreen Assay (AID 530); conditions: JNK3 lysate, c-Jun phosphorylation; series mostly up to 25.6 µM;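 also: kinase came from lysate of stimulated human HepG2 cells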; also: potency is read from the fitted curve at half-maximal effect
Method in brief: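 Pre-activated (IL-1β/TNFα) JNK3 in HepG2 lysates phosphorylates biotin-GST-cJun(1-79), 10 uM ATP; anti-phospho-cJun(Ser73) AlphaScreen read at room temperature, pH 7.6 Tris buffer. Compounds pre-incubated 15 min as titrations.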

[7] = molecular target: 3',5'-cyclic-AMP phosphodiesterase 4B (Homo sapiens) (UniProt Q07343); assay: qHTS Assay for Inhibitors of PDE-IV (AID 607; active = well fitted activation curve with a large enough effect in the main read-out, with a control signal flat, not every such curve was filed as active); conditions: HEK293 ACTOne CNG channel cells, membrane potential fluorescence; series mostly up to 22.9 µM
3',5'-cyclic-AMP phosphodiesterase 4B (Homo sapiens), sequence (Q07343 whole entry, looked up): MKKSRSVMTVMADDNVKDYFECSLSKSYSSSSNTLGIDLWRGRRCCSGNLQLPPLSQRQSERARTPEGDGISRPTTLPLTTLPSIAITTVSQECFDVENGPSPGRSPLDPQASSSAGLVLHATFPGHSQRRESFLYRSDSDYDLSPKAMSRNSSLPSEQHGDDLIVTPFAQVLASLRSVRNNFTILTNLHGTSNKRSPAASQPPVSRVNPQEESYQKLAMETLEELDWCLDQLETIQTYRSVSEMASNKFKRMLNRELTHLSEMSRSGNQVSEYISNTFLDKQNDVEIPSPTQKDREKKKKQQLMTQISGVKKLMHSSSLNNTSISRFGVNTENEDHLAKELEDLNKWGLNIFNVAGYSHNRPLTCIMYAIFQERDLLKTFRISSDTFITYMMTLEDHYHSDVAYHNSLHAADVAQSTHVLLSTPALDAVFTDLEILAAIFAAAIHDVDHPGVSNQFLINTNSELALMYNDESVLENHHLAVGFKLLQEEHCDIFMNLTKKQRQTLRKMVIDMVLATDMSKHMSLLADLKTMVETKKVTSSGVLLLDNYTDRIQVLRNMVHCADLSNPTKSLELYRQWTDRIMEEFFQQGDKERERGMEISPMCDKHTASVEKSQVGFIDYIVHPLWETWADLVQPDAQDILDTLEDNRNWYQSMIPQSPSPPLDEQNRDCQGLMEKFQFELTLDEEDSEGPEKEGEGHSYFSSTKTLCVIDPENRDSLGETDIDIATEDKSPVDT
Method in brief: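 The readout is membrane depolarisation from a cAMP-sensing CNG channel, detected with a potential dye at ex 535/em 590. Cells were HEK293-derived (endogenous PDE-IV) at 1000 cells/well, titrated up to 22.9 uM final.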

[8] = Stat Signaling Pathway (AID 446); conditions: ME-180 SIE beta-lactamase reporter, IL-6 stimulated, 5 h; series mostly up to 17.2 µM;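 also: ME-180 cervical cancer cells given 40 pM IL-6 alongside compound; SIE-controlled beta-lactamase reporter measured as 460/530 nm FRET emission ratio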
Method in brief: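 Screening format detects activators and inhibitors alike: ME-180 SIE-bla cells stimulated at 40 pM IL-6 for 5 hrs with compound, then dual-emission beta-lactamase read at 405 nm excitation.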

[9] = Cell Viability - BJ (AID 421; calls by dose curve;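 also: potency is read from the fitted curve at half-maximal effect; cells exposed to compound for 40 hours at 37 °C before readout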); conditions: BJ fibroblast viability, qHTS
Method in brief: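 Cytotoxicity in human BJ foreskin fibroblasts is scored as loss of cellular ATP after a 40-hour exposure, measured by luciferase luminescence. Controls are DMSO and 100 uM tamoxifen.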

[10] = Cell Viability - Jurkat (AID 426;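 active = dose-dependent loss of cell ATP signal giving a full or clear fitted curve, ranked by lower potency value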; also: potency is read from the fitted curve at half-maximal effect); conditions: qHTS
Method in brief: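 qHTS, 1536-well; Jurkat E6-1, 5000 cells/well, complete medium; cpd 40 hr, 37 °C; CellTiter-Glo 20 min RT; luminescence. AC50 by Hill fit.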

[11] = Cell Viability - Hek293 (AID 427;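 active = compounds whose dose-response curve shows a full or clear partial loss of cell viability, called from curve shape rather than a numeric limit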;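 also: potency is read from the fitted curve at half-maximal effect; cells exposed to compound for 40 hours at 37 °C before reading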); conditions: qHTS
Method in brief: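 qHTS, human embryonic kidney (adenovirus-transformed) cells; 40 hr cpd, 37 °C; CellTiter-Glo ATP luminescence. Norm: DMSO = 0, 100 uM tamoxifen = 100% inhibition. Hill-fit AC50.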

[12] = Cell Viability - HepG2 (AID 433; calls by dose curve;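 also: potency is read from the fitted curve at half-maximal effect; potency for ATP loss meaning cytotoxicity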); conditions: qHTS
Method in brief: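 HepG2 hepatocellular carcinoma cells (1500/well) were treated with compounds for 40 h at 37 °C in complete medium; intracellular ATP was read by CellTiter-Glo luminescence. Data were normalized to DMSO and 100 uM tamoxifen, and AC50 came from Hill fits.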

[13] = Cell Viability - MRC5 (AID 434; calls by dose curve;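 also: potency is read from the fitted curve at half-maximal effect; potency reflects cytotoxicity seen as loss of intracellular ATP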); conditions: MRC5 lung fibroblast viability, qHTS
Method in brief: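 MRC5 normal human lung fibroblasts, 1500 cells/well, exposed to compound for 40 hr at 37 C. Cellular ATP was read by CellTiter-Glo luminescence; data normalized to DMSO and 100 uM tamoxifen, with AC50 from Hill fits.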

[14] = Cell Viability - SK-N-SH (AID 435; calls by dose curve;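 also: potency is read from the fitted curve at half-maximal effect; compound exposure lasted 40 h at 37 °C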); conditions: SK-N-SH neuroblastoma cell viability qHTS
Method in brief: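 SK-N-SH human neuroblastoma cells (1500/well) were exposed to compounds in complete medium for 40 h at 37 °C, and intracellular ATP was then measured by CellTiter-Glo luminescence. AC50 was taken from Hill fits, normalized to DMSO and 100 uM tamoxifen.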

[15] = Cell Viability - N2a (AID 540; active = well fitted curve in the direction sought with a large enough effect; an effect the other way counts as inactive or inconclusive; also: nearly all actives have a fitted effect of over 45% in size); conditions: N2a mouse neuroblastoma cell viability; series mostly up to 92.2 µM
Method in brief: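 Luminescent ATP signal (CellTiter-Glo, 20 min at room temperature) served as the viability read-out after N2a cells were treated with compounds for 40 hours at 37 °C. Concentration-response data were fitted to the Hill equation for AC50.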

[16] = Cell Viability - HUV-EC-C (AID 542; active = well fitted curve in the direction sought with a large enough effect; an effect the other way counts as inactive or inconclusive; also: nearly all actives have a fitted effect of over 35% in size); conditions: HUV-EC-C endothelial cell viability, qHTS; series mostly up to 92.2 µM
Method in brief: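 qHTS cytotoxicity: HUV-EC-C, 1000 cells/well, 5 hr settle, compound 40 hr 37 °C, CellTiter-Glo, luminescence. AC50 via Hill equation.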

[17] = Cell Viability - H-4-II-E (AID 543; active = well fitted curve in the direction sought with a large enough effect; an effect the other way counts as inactive or inconclusive; also: nearly all actives have a fitted effect of over 35% in size); conditions: H-4-II-E rat hepatoma viability; series mostly up to 92.2 µM
Method in brief: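 Luminescent ATP signal (CellTiter-Glo) served as the viability read-out, with cytotoxicity seen as a concentration-dependent ATP drop. Cells were treated for 40 hours in complete medium. AC50 values derive from Hill-equation modelling.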

[18] = Cell Viability - SH-SY5Y (AID 544; active = well fitted curve in the direction sought with a large enough effect; an effect the other way counts as inactive or inconclusive; also: nearly all actives have a fitted effect of over 55% in size); conditions: SH-SY5Y neuroblastoma cell viability; series mostly up to 92.2 µM
Method in brief: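 Luminescent ATP read-out (CellTiter-Glo) measures loss of viable SH-SY5Y neuroblastoma cells after 40 hr compound exposure at 37 °C. AC50 values derive from standard Hill modelling of qHTS concentration-response data.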

[19] = Cell Viability - Renal Proximal Tubule (AID 545; active = well fitted curve in the direction sought with a large enough effect; an effect the other way counts as inactive or inconclusive; also: nearly all actives have a fitted effect of over 40% in size); conditions: renal proximal tubule cells viability, primary cells of rat origin; series mostly up to 91.7 µM
Method in brief: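 Primary rat renal proximal tubule cells (1000/well) were treated with compounds for 40 hr at 37 °C in complete medium. Intracellular ATP was measured by CellTiter-Glo luminescence, and AC50 values came from Hill-equation fits of concentration-response data.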

[20] = Cell Viability - Mesenchymal (AID 546; active = well fitted curve in the direction sought with a large enough effect; an effect the other way counts as inactive or inconclusive;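 also: cells exposed to compound for 40 hours before reading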); conditions: mesenchymal cells viability, qHTS; series mostly up to 91.7 µM
Method in brief: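 Human kidney mesenchymal cells from normal renal glomeruli, 1000 cells/well, rested 5 hr at 37 °C, then treated 40 hr at 37 °C in complete medium. Cellular ATP read by CellTiter-Glo luminescence; AC50 from Hill-equation fits.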

Measured: Potency

Cc1cc(NC(=O)Nc2ccc(N(C)C)cc2)c2cc(F)cc(F)c2n1
inactive: [1] > 46 µM | [2] > 46 µM

O=S(=O)(O)c1ccc2cc(N=Nc3cc(S(=O)(=O)O)c4cccnc4c3O)ccc2c1
inactive: [3] > 11.4 µM | [4] | [5] | [1] > 46 µM | [2] > 9.22 µM | [6] | [7]

CC1C(=O)OC2C(O)C34C5CC(C(C)(C)C)C36C(OC(=O)C6O)OC4(C(=O)O5)C12O (stereo unspecified)
inactive: [1] > 46 µM | [2] > 46 µM | [6] | [7]

O=c1cc(-c2ccc(O)c(O)c2)oc2cc(O)cc(O)c12
active: [6] 6.31 µM
inactive: [1] > 20.6 µM and > 46 µM | [2] > 20.6 µM and > 46 µM | [7]

Cc1ccc(NC(=O)c2cccc(N(C)C)c2)cc1NC(=O)c1ccc(O)cc1
inactive: [1] > 46 µM | [2] > 46 µM | [6] | [7]

COc1nccc(-c2c(-c3ccc(F)cc3)ncn2C2CCC(O)CC2)n1 (stereo unspecified)
inactive: [1] > 46 µM | [2] > 46 µM | [7]

CC(NCCc1ccc(O)cc1)C(O)c1ccc(O)cc1 (stereo unspecified)
inactive: [4] | [8] | [1] > 20.6 µM

CN(C)CCN(Cc1ccc(Cl)cc1)c1ccccn1
inactive: [8] | [1] > 20.6 µM | [2] > 20.6 µM | [6]

NCC1CCC(C(=O)O)CC1 (stereo unspecified)
inactive: [4] | [5] | [8] | [6] | [7]

NS(=O)(=O)c1cc(Cl)c(Cl)c(S(N)(=O)=O)c1
inactive: [4] | [5] | [8] | [1] > 20.6 µM | [2] > 20.6 µM | [6] | [7]

C[C@@H]1C[C@H]2[C@@H]3CCC4=CC(=O)C=C[C@]4(C)[C@@]3(F)[C@@H](O)C[C@]2(C)[C@@]1(O)C(=O)CO
inactive: [9] > 92 µM | [10] > 92 µM | [11] > 92 µM | [12] > 92 µM | [13] > 92 µM | [14] > 92 µM | [15] | [16] | [17] | [18] | [19] | [20]

CCC(=C(CC)c1ccc(O)cc1)c1ccc(O)cc1
inactive: [1] > 20.6 µM | [2] > 20.6 µM | [6] | [7]

CN(C)c1ccccc1CN1CCCN(Cc2ccccc2N(C)C)C1c1ccncc1
inactive: [3] > 11.4 µM | [4] | [5] | [8] | [1] > 46 µM | [2] > 9.22 µM | [6] | [7]

CCCCC[C@H](O)C=C[C@H]1[C@H](O)CC(=O)[C@H]1CCCCCCC(=O)O
inactive: [1] > 46 µM | [2] > 46 µM | [6]

Clc1ccc(COC(Cn2ccnc2)c2ccc(Cl)cc2Cl)c(Cl)c1 (stereo unspecified)
inactive: [2] > 20.6 µM | [6]

CCCCC(C=O)NC(=O)C(CC(C)C)NC(=O)OCc1ccccc1 (stereo unspecified)
inactive: [1] > 46 µM | [2] > 46 µM | [6] | [7]

CN1CCN2c3ncccc3Cc3ccccc3C2C1 (stereo unspecified)
inactive: [1] > 46 µM | [2] > 46 µM | [6]

C=C1c2cccc(O)c2C(O)=C2C(=O)[C@@]3(O)C(O)=C(C(N)=O)C(=O)[C@@H](N(C)C)[C@@H]3[C@@H](O)[C@H]12
inactive: [4] | [5] | [8] | [1] > 20.6 µM | [2] > 20.6 µM | [6] | [7]

NC(=O)c1nnn(Cc2cc(Cl)c(C(=O)c3ccc(Cl)cc3)c(Cl)c2)c1N
inactive: [3] > 11.4 µM | [4] | [5] | [8] | [1] > 46 µM | [2] > 9.22 µM | [6] | [7]

CN[C@H]1[C@@H](O[C@@H]2[C@H](O[C@@H]3[C@@H](O)[C@@H](O)[C@@H](N=C(N)N)[C@@H](O)[C@@H]3N=C(N)N)O[C@H](C)[C@@]2(O)C=O)O[C@@H](CO)[C@@H](O)[C@H]1O
inactive: [4] | [5] | [8] | [1] > 20.6 µM | [2] > 20.6 µM | [6] | [7]

COc1ccc(CCN(C)CCCOc2ccc(S(=O)(=O)c3[nH]c4ccccc4c3C(C)C)cc2)cc1OC
inactive: [1] > 46 µM | [2] > 46 µM | [7]

Cc1cc2nc3c(=O)[nH]c(=O)nc-3n(CC(O)C(O)C(O)CO)c2cc1C (stereo unspecified)
inactive: [4] | [5] | [8] | [1] > 20.6 µM | [2] > 20.6 µM and > 46 µM | [6] | [7]
